Experimental data taken from PubChem BioAssay (NCATS).
Results filed as inconclusive are left out. Where a call stands in place of a potency, no number is given. Active and inactive are the calls of the source. Calls come from the whole dose curve; as a rule, active = well fitted inhibition curve with a large enough effect; inconclusive = small, poorly fitted or top-dose-only effect; inactive = no such curve, though single readings can be large or run the other way. Where a SMILES comes first, the peptide text is derived from it. [ ]: non-standard residue; d: D form. ξ: configuration not given here. ξPhe(βξ-Me) = CC(c1ccccc1)C(N)C(=O)O; GABA = NCCCC(=O)O

assay: P-glycoprotein substrates identified in KB-3-1 adenocarcinoma cell line, qHTS therapeutic library screen (AID 1346986); settings: KB-3-1 parental cells viability, CellTiter-Glo, 72 h; series mostly up to 44.5 µM; note: nearly all actives have a fitted effect of over 60% in size
How it was run: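 Cells seeded 500/well in DMEM/10% FCS; compounds pinned in dose-response; 72 h incubation; CellTiter-Glo added, 5 min, luminescence. KB-8-5-11 run ±tariquidar to test reversal of P-gp resistance.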

Structure (SMILES) | Potency
NCCOCCOCCNC(=O)Cc1ccc(Nc2nc(NCc3ccc(F)cc3)nc(NCC3CCCCC3)n2)cc1 | inactive
OC1COC(OCC2OC(OCCc3ccccc3)C(O)C(O)C2O)C(O)C1O (configuration not stated) | inactive
Nc1ncnc2c1ncn2[C@H]1CCCO1 | inactive
CC(C)CC1NC(=O)C(C(C)c2ccccc2)NC(=O)C(C(C)C)NC(=O)C(C)NC(=O)CCCNC(=O)C(Cc2c[nH]c3ccccc23)NC(=O)C(C)NC1=O (stereo not drawn) (cyclo([GABA]AV[ξPhe(βξ-Me)]LAW); configuration not given here) | inactive
CC1(C)CC2C(C1)C1(C)CCC13OC3(CO)C2O (configuration not stated) | inactive
COc1cc(-c2cccc(O)c2)cc2c1OCO2 | inactive
COc1cc(C(C)=O)ccc1O[C@@H]1O[C@H](CO[C@@H]2O[C@@H](C)[C@H](O)[C@@H](O)[C@H]2O)[C@@H](O)[C@H](O)[C@H]1O | inactive
O=C(/C=C/c1ccc(O)cc1)OCC1=C[C@@H](O)[C@@H]2C=CO[C@@H](O[C@@H]3O[C@H](CO)[C@@H](O)[C@H](O)[C@H]3O)[C@H]12 | inactive
COC(=O)[C@H](OC(C)=O)[C@H]1C(C)(C)C(=O)[C@H]2CC3=C4CC(=O)O[C@@H](c5ccoc5)[C@]4(C)CCC3[C@@]1(C)C2=O (some centres not stated) | inactive
CC1=CCC2C(C)(CO)CCCC2(C)C1CC12OC1C(O)C(CO)=CC2O (configuration not stated) | inactive
CCCCS(=O)(=O)Nc1ncnc(OCCOc2ncc(Br)cn2)c1-c1ccc(Br)cc1 | inactive
COc1ncc(-c2ccc3c(Nc4cc(Oc5cc(F)cc(F)c5)cc(C(=O)O)c4)c(S(=O)(=O)NC4CC4)cnc3c2)c(OC)n1 | inactive
